Results published in PubChem BioAssay (EPA / NIEHS).
The source made the active and inactive calls. How the source made its calls: active means hit-call score of the fitted dose curve at least 0.9, where 1 is the maximum; inactive means score below 0.9.

Key:
[1] = UKN5_HCS_SBAD2_cell_viability: Viability Assessment in the University of Konstanz (UKN) Leist Lab Neurite Outgrowth Assay in human iPSC-derived immature Dorsal Root Ganglia Neurons (UKN5) (AID 2284056)
Protocol: UKN5_HCS_SBAD2 is a cell-based, multiplexed-readout assay screening for neurite outgrowth and cell viability that uses SBAD2 (peripheral neurons differentiated from iPSC), a human peripheral nervous system cell line, with measurements taken at […] after chemical dosing in a microplate: 96-well plate. UKN5, also referred to as PeriTox, is an assay that uses human iPSC line SBAD2 as a model of peripheral neurons. Following 24 hr chemical exposures in multi-well plates, neurite area is evaluated as a marker of neurite outgrowth using high-content imaging of cells stained with calcein-AM. Cell viability is assessed using stain Hoechst H-33342.UKN5_HCS_SBAD2_cell_viability is an assay component measured from the UKN5_HCS_SBAD2 assay. It is designed to make measurements of enzyme activity, a form of viability reporter, as detected with Fluorescence intensity signals by HCS Fluorescent Imaging.The assay endpoint UKN5_HCS_SBAD2_cell_viability was analyzed with bidirectional fitting relative to DMSO as the negative control and baseline of activity. Using a type of viability reporter, gain or loss-of-signal activity can be used to understand viability effects. To generalize the intended target to other relatable targets, this assay endpoint is annotated to the cell cycle intended target family, where the subfamily is viability. […]

[2] = UKN5_HCS_SBAD2_neurite_outgrowth: University of Konstanz (UKN) Leist Lab Neurite Outgrowth Assay in human iPSC-derived immature Dorsal Root Ganglia Neurons (UKN5) (AID 2284070); conditions: actives raise or lower the signal
How it was run: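 Human iPSC-derived immature DRG neurons (SBAD2) on Matrigel with CHIR99021 (1.5 uM), SU5402 (5 uM), DAPT (5 uM); compounds added 1 h post-seeding for 24 h. Calcein-AM neurite area imaged; bidirectional fit vs DMSO.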

[3] = UKN4_HCS_LUHMES_neurite_outgrowth: University of Konstanz (UKN) Leist Lab Neurite Outgrowth Assay in human LUHMES cells (UKN4) (AID 2284206); conditions: actives raise or lower the signal
How it was run: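 LUHMES neuronal precursors differentiated 2 days, replated without cAMP/GDNF, then exposed to chemicals for 24 h. Neurite area imaged by high-content microscopy after calcein-AM staining; Hoechst H-33342 marks viability. Bidirectional fit versus DMSO.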

Compound | AC50 [1] | AC50 [2] | AC50 [3] | outcome [1]
S=C([S-])NCCNC(=S)[S-].[Mn+2] | 7.5 µM (active) | 4.28 µM (active) | 2.16 µM (active) | 
S=C(S)NCCNC(=S)S.[Mn+2].[S-]C([S-])=NCCN=C([S-])[S-].[Zn+2] |  | 15 µM (active) |  | inactive
